Drawing on PubChem BioAssay (EPA / NIEHS), this text covers outcome and AC50 for 38 compounds.

The term AC50 denotes the concentration at which the activity in the assay is half-maximal.

Where “and” joins values, the source holds several entries; their conditions need not be identical. Equal entries are not always repeated. More than one record can exist for a structure, and the calls need not agree. Calls of active or inactive are those of the source. How the source made its calls: active means hit-call score of the fitted dose curve at least 0.9, where 1 is the maximum; inactive means score below 0.9.

Read-out in the assay: Collagen III, COL3A1 (gene 1281)
Put plainly: BSK_hDFCGF_CollagenIII: BioMAP Diversity Plus: hDFCGF Assay for Collagen III Biomarker Activity (AID 2283056). As to conditions: primary human foreskin fibroblasts; actives raise or lower the signal. How it is done: BSK_hDFCGF is a cell-based, multiplexed-readout assay that uses foreskin fibroblast, a human skin primary cell, with measurements taken at 24 hours after chemical dosing in a 96-well plate.BSK_hDFCGF_CollagenIII is an assay component measured in the BSK_hDFCGF assay. It measures Collagen antibody related to regulation of gene expression using ELISA technology.Data from the assay component BSK_hDFCGF_CollagenIII was analyzed into 1 assay endpoint. This assay endpoint, BSK_hDFCGF_CollagenIII, was analyzed with bidirectional fitting relative to DMSO as the negative control and baseline of activity. Using a type of binding reporter, gain or loss-of-signal activity can be used to understand changes in the signaling as they relate to the gene COL3A1. Furthermore, this assay endpoint can be referred to as a primary readout, because this assay has produced multiple assay endpoints where this one serves a signaling function. To generalize the intended target to other relatable targets, this assay endpoint is annotated to the cell adhesion molecules intended target family, where the subfamily is collagen.
The levels of cell surface (or secreted, indicated by the prefix "s") biomarker endpoints were measured by ELISA. Overt cytotoxicity to cells in confluent adherent cultures (all systems other than the BT system) was assessed by measuring total protein levels using sulforhodamine B (SRB) staining in parallel cultures at the time of biomarker measurements, indicated as SRB endpoints. For proliferation assays for adherent cell types, individual cell types are cultured at sub-confluence and relative cell numbers quantified by SRB staining at time points optimized for each system (48 h: 3C and CASM3C systems; 72 h: BT and HDF3CGF systems; 96 h: SAg system). SRB was performed by staining cells with 0.1% SRB after fixation with 10% TCA and reading wells at 560 nm.Viability and proliferation of PBMC (T cells) was quantified by Alamar Blue reduction for the SAg and BT systems. For PBMC viability (referred to as PBMC Cytotoxicity within the assay endpoint names), cells were plated (75,000/well in a 96-well plate) and then chemical samples added for 1 h before addition of activators, SEB and TSST-1 (20 ng/mL final concentration each). Cells were incubated for 90 h. Then, Alamar Blue (20 uL/well) (Invitrogen, Cat DAL1100) was added for 6 h, and the plates were read with a fluorescence microplate reader at 546/580 nm (excitation/emission). For PBMC proliferation, cells were plated and activated as above but incubated for only 16 h prior to addition of Alamar Blue. Plates were read after 6 h.
In the case of `CCCOC(=O)c1ccccc1C(=O)OCCC`, the result was inactive.

For the compound `CCCC[N+](CCCC)(CCCC)CCCC`, the outcome was inactive.

On to `[Cd+2].[Cl-].[Cl-]`, for which the AC50 is 3.57 µM (active) and 4.55 µM (active).

With `C=CCN(CC=C)C(=O)C(Cl)Cl`, the outcome was inactive.

Take `O=[N+]([O-])c1ccc(Cl)cc1`: the outcome was inactive.

Take `CCCCCCCCCCCC#N`: the result was inactive.

With `O=[N+]([O-])C=Cc1ccccc1`, the AC50 was 33.1 µM (active).

On to `Oc1ccc(C2(c3ccc(O)cc3)c3ccccc3-c3ccccc32)cc1`, for which the AC50 is 2.68 µM (active) and 2.27 µM (active).

`Clc1ccc(-c2ccccc2)cc1`: the result was inactive.

For `CC(C)(C)C(O)C(Oc1ccc(-c2ccccc2)cc1)n1cncn1` (centres undefined), the AC50 was 24.9 µM (active).

For the compound `C=CC(=O)OCC(CC)CCCC` (centres undefined), the concentration at half-maximal activity (AC50) is 20 µM (active).

Take `O=c1c2ccccc2c(=O)c2c1cc(Cl)c1[nH]c3c([nH]c12)c(Cl)cc1c(=O)c2ccccc2c(=O)c13`: the outcome was inactive.

Take `COc1ccc(CO)cc1`: the outcome was inactive.

Consider `COCC(=O)N(c1c(C)cccc1C)N1CCOC1=O`, for which the result was inactive.

Take `CC(C)(C)C(=O)CCl`: the outcome was inactive.

`O=c1[nH]c(Cl)c(Cl)cc1Cl`: the result was inactive.

Consider `Oc1cc(Cl)ccc1Cl`, for which the result was inactive.

For `CC(C)CCCCCCCOC(=O)c1ccccc1C(=O)OCCCCCCCC(C)C`, the result was inactive.

As for `O=C(O)CCCc1ccc(N(CCCl)CCCl)cc1`, the AC50 was 20 µM (active) and the result was inactive.

Turning to `O=[N+]([O-])O`, the outcome was inactive.

`CCc1cc(C)cc(CC)c1-c1c(OC(=O)C(C)(C)C)n2n(c1=O)CCOCC2`: the result was inactive.

As for `Cc1ccc(OP(=O)(Oc2ccc(C)cc2)Oc2ccc(C)cc2)cc1` (tested in a mixture with another compound), the AC50 is 12.9 µM (active).

As for `CCC(C)c1cc([N+](=O)[O-])cc([N+](=O)[O-])c1OC(=O)C=C(C)C` (centres undefined), the AC50 is 5.31 µM (active).

Take `N#CCCCCC#N`: the result was inactive.

Consider `O=S(=O)(c1ccccc1)c1ccccc1`, for which the result was inactive.

With `O=C1C(Cl)=C(Cl)C(=O)C(Cl)=C1Cl`, the AC50 was 20 µM (active).

Consider `c1ccc(Nc2ccc3ccccc3c2)cc1`, for which the AC50 was 30.7 µM (active).

For `O=P1(NCCCl)OCCCN1CCCl` (centres undefined), the result was inactive.

Take `O=C1C=CC(=O)C=C1`: the AC50 was 20 µM (active).

With `Nc1ccc(-c2ccc(N)c(N)c2)cc1N`, the AC50 is 20 µM (active).

With `CC(C)CCCCCCCOP(=O)(Oc1ccccc1)Oc1ccccc1`, the AC50 was 5.29 µM (active).

Turning to `O=C(CCl)c1ccccc1`, the AC50 was 4.85 µM (active).

On to `CC(C)COP(=O)(OCC(C)C)OCC(C)C`, for which the result was inactive.

Turning to `CC(=O)/C=C/c1ccccc1`, the outcome was inactive.

Turning to `CC1(C)[C@H](C(=O)O[C@H](C#N)c2cccc(Oc3ccccc3)c2)[C@@H]1C=C(Br)Br`, the half-maximal activity concentration (AC50) is 7.51 µM (active) and 4.58 µM (active).

For the compound `COC(C)(C)CCC[C@H](C)C/C=C/C(C)=C/C(=O)OC(C)C`, the AC50 is 16.6 µM (active).

Regarding `CNC(=O)Oc1cc(C)c(SC)c(C)c1`, the outcome was inactive.

In the case of `CC(C)(c1cc(Cl)c(O)c(Cl)c1)c1cc(Cl)c(O)c(Cl)c1`, the AC50 is 29.6 µM (active).
